Nrf2 block: Nrf2 pathway inhibition; A549 ARE-Fluc reporter, luciferase luminescence, 18-24 h; 360,000 compounds, 2.1% hits; Potency, µM (doses to about 46 µM), usual class: inhibitors; further: nearly all actives have a fitted effect of over 60% in size
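Cells were seeded and rested 2 h, then exposed to compounds for 18-24 h. CellTiter-Fluor was read first as a viability measure. BugLite was added 15 min before the final luminescent read of ARE-luciferase activity in A549 cells.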
Nrf2 ARE act: Nrf2 pathway activation; 410,000 compounds, 0.31% hits; AREc32 ARE-luciferase reporter (MCF7-derived line), luminescence, 24 h; Potency, µM (titrated, usually from 46.1 µM), hits mostly activators; further: nearly all actives have a fitted effect of over 65% in size
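Reporter line AREc32 (ARE-Fluc), seeded overnight in OPTI-MEM with 5% FBS; compound pin-transferred, 24 hr at 37 deg C, 5% CO2; luminescent read-out.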
ATXN2 expr inh: inhibitors of ATXN2 expression; HEK-293 ATXN2-luciferase reporter, luminescence, 24 h; Potency, µM (series often up to 57 µM), usual class: inhibitors; 360,000 compounds, 0.72% hits; further: nearly all actives have a fitted effect of over 55% in size
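qHTS (up to 57 uM final) was run with 24 h compound exposure of reporter cells at 37 °C. Each well was multiplexed: SteadyGlo luminescence measured ATXN2-luciferase expression after a fluorogenic Gly-Phe-AFC viability readout (25 uM final).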
ATXN viability: reduces viability in counter-screen for ATXN expression inhibitors; Potency, µM (highest dose often 56.7 µM), most hits filed as cytotoxic; AID 651635; S2 cells (HEK-293 line with an ATXN2-luciferase reporter) viability, CellTiter-Fluor protease fluorescence, 24 h; 400,000 compounds, 0.49% hits; further: nearly all actives have a fitted effect of over 40% in size
A549 viability: kills or reduces viability of A549 cells in Nrf2 counter-screen | A549 ARE-Fluc cells, CellTiter-Fluor viability, 18-24 h | Potency, µM (series often up to 46 µM), actives largely listed as inhibitors | 390,000 compounds, 0.16% hits | AID 504648
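A549 ARE-Fluc cells in 5% FBS OPTI-MEM, 5000 cells/well, rested 2 h then exposed to compounds in concentration-response for 18-24 h at 37 °C. Viability by CellTiter-Fluor fluorescence (Ex 405/Em 525) after 30 min; luciferase luminescence (BugLite, 15 min, RT) read afterwards.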
Of the large screens only hits and unclear results are named; the others gave an inactive call. This is a sample that favours compounds with a hit; in the whole collection about 2.9% have one here. The call rests on the fitted dose curve; in most records, active means well fitted curve in the direction sought with a large enough effect; inconclusive means small, poorly fitted or top-dose-only effect, or another doubt; inactive means no such curve, though single readings can be large; an effect the other way counts as inactive or inconclusive.

CCOc1ccc(CCNC(=O)CCn2ccc3cc(S(=O)(=O)N4CCCC4)ccc32)cc1	Nrf2 block 26µM
CC1(C)Cc2cccc(OCC(O)CNCc3ccccn3)c2O1 (stereo unspecified)	none
CCOC(=O)c1ccc(NC(=O)CSc2ccc(-c3ccccn3)nn2)cc1	Nrf2 block 21µM, ATXN2 expr inh inconclusive
Cc1cccc(OCCCC(=O)Nc2nc3ccccc3[nH]2)c1	Nrf2 block inconclusive, ATXN2 expr inh 13µM
COc1ccc(S(=O)(=O)N2CCCC2CNC(=O)C(=O)Nc2ccc(C)cc2)cc1 (stereo unspecified)	Nrf2 block inconclusive
COc1ccc(-c2ccc3c(c2)O[C@H](CN(C)C(=O)Nc2ccccc2F)[C@@H](C)CN([C@H](C)CO)S3(=O)=O)cc1	none (no result: Nrf2 block, A549 viability)
COc1cc(NC(=O)c2cc3c(s2)-c2ccccc2OC3)cc(OC)c1OC	Nrf2 block 20.6µM, ATXN2 expr inh inconclusive, ATXN viability inconclusive
Nc1nc(-c2ccco2)nn1C(=O)c1ccccc1	ATXN viability inconclusive
O=C(O)CSCC(=O)N1CCCN(c2ccc(C(F)(F)F)cn2)CC1	none
Cc1ccccc1OCc1nc2ccccc2c(=O)n1/N=C/c1c[nH]c2ccccc12	Nrf2 block inconclusive, A549 viability inconclusive
NC(=S)NC1CC2CC1C1C=CCC21 (stereo unspecified)	none
Cc1ccc(NC(=O)C2CCN(S(=O)(=O)c3c(C)noc3/C=C/c3ccco3)CC2)nc1	Nrf2 block 16.4µM
O=C(N/C=N/OCc1ccc(Cl)cc1Cl)NOCc1c(Cl)cccc1Cl	Nrf2 block 26µM, ATXN2 expr inh inconclusive
O=C(CSc1nnc(-c2ccccc2)n1Cc1ccco1)Nc1ccc(S(=O)(=O)N2CCCC2)cc1	Nrf2 block 16.4µM
Cc1ccc(CNC(=O)C2(C)CCN2C(=O)Cc2ccc(-c3ccccc3)cc2)cc1 (stereo unspecified)	ATXN2 expr inh inconclusive, ATXN viability inconclusive (no result: Nrf2 block, A549 viability)
O=S(=O)(c1ccc(Cl)cc1)N1CCN(c2ncnc3sccc23)CC1	Nrf2 block 20.6µM
Cc1ccc(CCNC(=O)c2cc3c(-c4ccccc4F)nn(C)c3s2)cc1	Nrf2 block inconclusive
O=C(c1ccc(S(=O)(=O)Cc2cc(F)ccc2F)c([N+](=O)[O-])c1)N1CCCC1	Nrf2 block inconclusive, Nrf2 ARE act 8.9µM
CCOC(=O)c1c(NC(=O)c2nn(CC)cc2Br)c(C#N)nn1-c1ccccc1	Nrf2 block inconclusive
CCOC(=O)C1CCN(Cc2oc(CO)cc(=O)c2O)CC1	ATXN viability inconclusive
O=C(Nc1ccc(F)c(Cl)c1)[C@@H]1O[C@H](CO)[C@H](O)[C@H](O)[C@H]1O	none (no result: Nrf2 block, A549 viability)
CC(=O)Nc1nnc(SCC(=O)NC2CCCC2)s1	none
CC(=O)c1ccc(NC(=O)C(C)OC(=O)/C=C/c2ccco2)cc1 (stereo unspecified)	Nrf2 block inconclusive
Cc1ccccc1C(c1ncccc1C)N(C)C(=O)C1CCN(CCOc2ccc(Cl)cc2Cl)CC1 (stereo unspecified)	ATXN2 expr inh inconclusive, ATXN viability 25.1µM (no result: Nrf2 block, A549 viability)
CC(=NNC(=S)N1CCN(C2CCCCCC2)CC1)c1ccccn1	ATXN viability 1.2µM, A549 viability inconclusive
CC(C)(C)n1nnnc1C(c1cccs1)N(Cc1ccccc1)Cc1ccco1 (stereo unspecified)	Nrf2 block 20.6µM
COc1ccc(OC)c2sc(N3CCN(c4ccccc4)CC3)nc12	none
CC1=Nc2cc(C(=O)NC3CCCCC3)ccc2Sc2ccc(Cl)cc21	none (no result: Nrf2 block, ATXN2 expr inh, ATXN viability)
Cc1nnc(NC(=O)c2nc(S(=O)(=O)Cc3ccccc3)ncc2Cl)s1	Nrf2 block inconclusive, Nrf2 ARE act inconclusive, ATXN2 expr inh inconclusive, ATXN viability 32µM, A549 viability inconclusive
CC(C)CC1C2C(=O)N(c3ccccc3)C(=O)C2ON1c1ccccc1 (stereo unspecified)	none (no result: ATXN2 expr inh)

Assay outcomes: PubChem, National Center for Advancing Translational Sciences (NCATS)
